The whole screen tested about 9,600 compounds, of which about 20 (0.2%) were called active.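 The calls were made as follows: active = highest normalized replicate activity of 15 or more, or at least half the replicates reach 15 or more; inactive = neither condition met.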 This excerpt belongs to a sample that is enriched for actives.
Test: activators of Pax4 gene expression, primary screen, RT-PCR, mouse alpha TC1 cells, single point (AID 1053180);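 also: Pax4 Ct normalized to GAPDH with activation seen as lower delta delta Ct; plate controls were plate neutral control wells for no effect and Pax4 plasmid positive control for full effect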
Details: Pax4 mRNA qPCR, 6 days, at 10 µM, active compounds read high, 100% = Pax4 plasmid added at qPCR

SMILES	activation
C[C@@H]1CCCCO[C@H](CN(C)C(=O)Nc2ccc3c(c2)OCO3)[C@H](C)CN([C@H](C)CO)C(=O)c2cc(NS(=O)(=O)c3ccc(F)cc3)ccc2O1	0.0035% (inactive)
O=C(CN1CCOCC1)N[C@@H]1CC[C@@H](CCn2cc(C3CC3)nn2)O[C@@H]1CO	0.0035% (inactive)
COc1ccc(CN2[C@@H]3CN(C(=O)NC(C)C)c4ccccc4[C@@H]3[C@@H]2CO)cc1	-0.0005% (inactive)
CC(C)(O)C#Cc1ccc([C@H]2[C@H]3CN(S(C)(=O)=O)CCCCN3[C@H]2CO)cc1	0.0005% (inactive)
CC[C@H]1C/C=C\C[C@@H](c2ccccc2)NC(=O)CCC(=O)N1	-0.01% (inactive)
CCCNC(=O)[C@H]1[C@H](CO)[C@H]2Cn3c(ccc(/C=C/c4ccccc4)c3=O)[C@H]2N1CC1CC1	0% (inactive)
C/C=C/c1ccc([C@@H]2[C@H](CO)N(C(C)=O)[C@H]2CNC(=O)c2ccccc2)cc1	0.0015% (inactive)
O=C1Nc2ccccc2OCc2cn(nn2)CC[C@H]1Cc1ccc(-c2ccccc2)cc1	0.059% (inactive)
CN(C[C@@H]1[C@@H](c2ccccc2)[C@H](CO)N1CC1CC1)C(=O)c1ccc(F)cc1	-0.002% (inactive)
COc1ccc2c3c([nH]c2c1)[C@H](CO)N(C(=O)Nc1ccc(F)cc1)CC31CN(S(=O)(=O)c2ccc(C)cc2)C1	0.006% (inactive)
CCS(=O)(=O)Nc1ccc2c(c1)C(=O)N(C)[C@H]1CC[C@H](CC(=O)NCCCN3CCOCC3)O[C@H]1CO2	0% (inactive)
O=C(NC[C@@H]1[C@@H](c2ccccc2)[C@@H](CO)N1Cc1ccccn1)C1CCCC1	-0.003% (inactive)
O=C(C[C@H]1CC[C@@H]2[C@H](COC[C@H](O)CN2Cc2nccs2)O1)N1CCC(Cc2ccccc2)CC1	0.0115% (inactive)
CCC(=O)N1[C@H](CO)[C@@H]2c3ccccc3N(C(=O)Nc3ccc(Cl)cc3)C[C@@H]21	-0.0015% (inactive)
CO[C@H]1CN(C)C(=O)c2cc(NC(=O)Nc3cccc(Cl)c3)ccc2OC[C@H](C)N(C(=O)Nc2c(C)noc2C)C[C@@H]1C	0.004% (inactive)
COc1cccc(-c2ccc3c(c2)[C@@H]2[C@@H](CCN2S(=O)(=O)C2=NC(C)C=N2)[C@H](CO)N3C)c1 (stereo partly specified)	0.001% (inactive)
COc1ccc(S(=O)(=O)Nc2ccc3c(c2)C(=O)N([C@@H](C)CO)C[C@H](C)[C@H](CN(C)S(=O)(=O)c2ccc(Cl)cc2)OCCCC[C@H](C)O3)cc1	0.0535% (inactive)
COc1ccc2c3c(n(C)c2c1)[C@@H](CO)N(C)CC31CCN(C(=O)c2ccc3c(c2)OCO3)CC1	0.0125% (inactive)
CC(C)NC(=O)Nc1ccc2c(c1)C(=O)N([C@H](C)CO)C[C@H](C)[C@@H](CN(C)C(=O)C1CCCCC1)OCCCC[C@H](C)O2	-0.0015% (inactive)
CO[C@@H]1CN(C)C(=O)c2ccc(NC(=O)Nc3cc(F)ccc3F)cc2OC[C@H](C)N(C(=O)c2ccccn2)C[C@@H]1C	0.0015% (inactive)
CO[C@@H]1CC[C@H]2CCOc3c(C#N)cccc3C(=O)N(C)CCCC(=O)N(C)C[C@H]1O2	0.001% (inactive)

SMILES	activation
CNC[C@H]1Oc2cc(C#Cc3ccccc3OC)ccc2S(=O)(=O)N([C@@H](C)CO)C[C@@H]1C	0.371% (inactive)
Cc1nn(C)cc1NC(=O)C[C@@H]1CC[C@@H]2[C@@H](COc3ccc(NC(=O)c4cccc(F)c4)cc3C(=O)N2C)O1	0.0025% (inactive)
CCCNC(=O)N1[C@H](CO)[C@@H](c2ccccc2-c2cccc(C)c2)[C@@H]1C#N	0.0075% (inactive)
C[C@@H]1CN([C@H](C)CO)C(=O)c2ccccc2-c2ccccc2CO[C@@H]1CN(C)Cc1ccc2c(c1)OCCN2C	0.075% (inactive)
O=C(c1ccccn1)N1CC[C@@H]2[C@@H](CO)Nc3ccc(C#Cc4cccnc4)cc3[C@@H]21	0.001% (inactive)
C[C@H](CO)N1C[C@H](C)[C@@H](CN(C)Cc2ccc(-c3ccccc3)cc2)Oc2c(NS(C)(=O)=O)cccc2C1=O	-0.001% (inactive)
Cc1ccc(S(=O)(=O)Nc2cccc3c2O[C@@H](CN(C)C(=O)Nc2ccc(C(F)(F)F)cc2)[C@@H](C)CN([C@H](C)CO)C3=O)cc1	0.002% (inactive)
C[C@H]1CNC(=O)[C@H](Cc2ccc(C(F)(F)F)cc2)CCn2nncc2COC1	2.47% (inactive)
CNC[C@@H]1Oc2cc(C#Cc3ccccc3OC)ccc2S(=O)(=O)N([C@H](C)CO)C[C@H]1C	10.4% (active)
C/C=C/c1ccc(C2[C@@H]3CN(S(=O)(=O)c4ccccc4F)C[C@H]2N3)cc1 (stereo partly specified)	0.01% (inactive)
C[C@@H]1CCCCO[C@H](CN(C)Cc2ccncc2)[C@H](C)CN([C@@H](C)CO)C(=O)c2cc(NC(=O)Cc3ccccc3)ccc2O1	-0.0005% (inactive)
CN1C(=O)c2cc(NC(=O)c3cscn3)ccc2OC[C@H]2O[C@H](CC(=O)NCc3ccc(Cl)c(Cl)c3)CC[C@@H]21	0.0025% (inactive)
O=C(C[C@H]1CC[C@H]2[C@@H](COC[C@H](O)CN2Cc2ccc3c(c2)OCO3)O1)N1CCCCC1	0.0435% (inactive)
COCC#Cc1ccc([C@H]2[C@@H](CO)N3CCCCN(C(=O)NC4CCCC4)C[C@H]23)cc1	0.001% (inactive)
CO[C@@H](CN(C)Cc1cc(F)ccc1F)[C@H](C)CN(C(=O)Nc1ccc(C(F)(F)F)cc1)[C@H](C)CO	0.0205% (inactive)
CN(C)CC(=O)N1[C@H](C(=O)Nc2nccs2)[C@@H](CO)[C@@H]2Cn3c(ccc(C4=CCCCC4)c3=O)[C@@H]21	0% (inactive)
CN1c2ccc(-c3ccccc3)cc2[C@@H]2[C@@H](CCN2C(=O)NC2CCCCC2)[C@H]1CO	0.001% (inactive)
O=C(NCc1ccccc1)[C@H]1[C@H](CO)[C@H]2Cn3c(cccc3=O)[C@@H]1N2C(=O)Cc1ccccn1	0% (inactive)
COc1ccc(CN(C)C[C@@H]2Oc3ccc(NC(=O)Nc4ccc5c(c4)OCO5)cc3CC(=O)N([C@@H](C)CO)C[C@@H]2C)cc1	0.002% (inactive)
Cc1cccc(-c2ccc(C3[C@@H]4CN(C(=O)Nc5ccc(F)cc5)C[C@H]3N4)cc2)c1 (stereo partly specified)	0.272% (inactive)

Reference: PubChem BioAssay AID1053180 (Broad Institute, 2014)
